Hits are enriched below; roughly 3.1% of the tested compounds scored in any of these assays.
CD11b adhes inh = CD11b/CD18-fibrinogen binding inhibition. inhibition, % at 10 µM. P05107+P11215. K562 CD11b/CD18 adhesion to fibrinogen, ATPlite luminescence; Mn2+ added to activate the integrin. 93,000 tested, 0.54% active;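 active = primary inhibition of 50% or more at 10 µM, then 40% or more on retest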
ERb coact inh = ER-beta (human) coactivator binding inhibition; Q92731; TR-FRET ER-beta LBD / SRC1-Cy5 peptide binding; receptor agonist-loaded with 1 µM estradiol; inhibition, % at 25.6 µM; 86,000 tested, 1.3% active; AID 633;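 active = compounds whose percent inhibition of the receptor-coactivator binding signal exceeds about 50% in the single-dose screen, limit read from the data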;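 also: 0% = receptor plus peptide wells without compound and 100% = peptide-only wells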
ERa coact inh = blocks coactivator binding to human estrogen receptor alpha; 86,000 tested, 1.7% active; P03372; AID 629; TR-FRET ER-alpha LBD / SRC-1 peptide, estradiol-bound; inhibition, % at 25.6 µM; in the data active = inhibition above about 50%;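 also: 0% = receptor plus peptide control and 100% = peptide only without receptor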
Target sequence (P03372 whole entry, looked up, the tested form may be a part): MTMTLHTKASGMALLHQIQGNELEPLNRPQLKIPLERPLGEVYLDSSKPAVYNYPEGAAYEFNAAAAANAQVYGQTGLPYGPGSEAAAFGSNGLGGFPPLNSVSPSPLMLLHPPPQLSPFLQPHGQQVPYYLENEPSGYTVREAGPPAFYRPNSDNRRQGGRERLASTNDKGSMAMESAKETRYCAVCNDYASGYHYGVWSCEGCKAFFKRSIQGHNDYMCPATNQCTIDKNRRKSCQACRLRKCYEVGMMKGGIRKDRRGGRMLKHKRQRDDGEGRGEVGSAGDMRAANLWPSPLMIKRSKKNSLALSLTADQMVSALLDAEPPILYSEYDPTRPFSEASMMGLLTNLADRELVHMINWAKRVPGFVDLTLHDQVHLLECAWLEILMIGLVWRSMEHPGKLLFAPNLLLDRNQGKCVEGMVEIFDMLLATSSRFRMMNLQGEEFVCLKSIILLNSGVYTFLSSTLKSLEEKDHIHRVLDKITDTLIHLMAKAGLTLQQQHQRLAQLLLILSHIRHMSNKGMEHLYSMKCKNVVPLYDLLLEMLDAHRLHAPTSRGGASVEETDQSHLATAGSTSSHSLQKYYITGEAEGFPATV
ERa coact pot = ER-alpha (human) coactivator binding potentiation; TR-FRET ERalpha-LBD/SRC-Cy5 coactivator binding, 2 h; 100 = basal binding, no effect; coactivator binding (% of control), % at 25.6 µM; 86,000 tested, 1.3% active; AID 639; in the data active = activity above about 200%;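 also: binding measured in presence of low estradiol as agonist stimulus; 0% = peptide alone without receptor and 100% = receptor with peptide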
Mac1 fbg enh = enhancers of human CD11b/CD18 binding to fibrinogen | K562 CD11b/CD18 adhesion to fibrinogen, ATPlite luminescence | 93,000 tested, 0.07% active | P05107+P11215 | activation, % at 10 µM | AID 1499;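 active = 10 µM primary screen giving 50% or more activity, confirmed by 40% or more on retest at that dose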
* = called active by the depositor; · = not tested or not shown; [ ] = another dose, or the depositor's remark.

SMILES	CD11b adhes inh	ERb coact inh	ERa coact inh	ERa coact pot	Mac1 fbg enh
O=C(CCCCCn1c(=S)[nH]c2cc3c(cc2c1=O)OCO3)N1CCN(Cc2ccccc2)CC1	4	29	40	109	31
O=C(C1CCN(c2nnc(-n3cccc3)s2)CC1)N1CCN(Cc2ccc3c(c2)OCO3)CC1	20	1	24	99	11
CC1CCCN(C(=O)COC(=O)c2ccc[nH]c2=O)C1 (centres undefined)	-20	9	-8	104	-4
COc1ccc(CNC(=O)Cn2cc(C(F)(F)F)ccc2=O)cc1	4	·	·	·	2
CCOC(=O)C1=c2/c(=C/c3ccccc3OC)c(N)c(C#N)n2C(=O)C(c2ccccc2OC)S1 (centres undefined)	-41	52*	63*	129	29
CCOC(=O)c1sc(NC(=O)CSc2nc3c(cc2C#N)CCC3)c(C#N)c1C	·	11	-1	111	·
O=C(Nc1ccc(N2CCCCC2)cc1)c1ccccc1	22	·	·	·	-5
CC(C)CNC(=O)/C=C/c1cccs1	-2	·	·	·	-1
CCC(C)C(NC(=O)C(N)CC(C)C)C(=O)NC(CCC(=O)OCc1ccccc1)C(N)=O (centres undefined)	-8	-3	-1	211*	-1
O=C(Nc1nc2ccccc2n1CCN1CCCC1)c1ccc(Cl)cc1	3	-1	1	109	-1
COCCn1c(C)cc(C(=O)COC(=O)c2cc3c(s2)CCC3)c1C	-5	66*	76*[fluorescence artefact?]	50	-1
COc1ccc(OC)c(C(c2nnnn2CCC(C)C)N2CCN(C(=O)c3ccco3)CC2)c1 (centres undefined)	4	-3	-13	127	-6
COc1ccc(S(=O)(=O)N=C2C=C(C)C(=O)C(C)=C2)cc1	89*	·	·	·	10
CCC1=NN2C(=N)/C(=C\c3ccc(SCc4ccco4)o3)C(=O)N=C2S1	10	75*	75*	36	-1
CCC(=O)Oc1ccc2ccccc2c1CNC(=O)c1ccccc1	2	·	·	·	2
CCCC(C)NCC(=O)Nc1ccccc1-c1ccccc1 (centres undefined)	4	·	·	·	-3
COc1ccc(Cl)cc1-c1nc(-c2ccc(Br)o2)no1	-4	48	59*[fluorescence artefact?]	277*[fluorescence artefact?]	5
N#CC(c1ccccc1)c1ccc(C(=O)c2ccc(F)cc2)cc1 (centres undefined)	87*	-2	10	50	-7
Cc1cccc(C(=O)NNC(=O)CN2C(=O)c3ccccc3C2=O)c1	-13	·	·	·	8
Cc1nnc(NC(=O)Cc2cccs2)s1	-2	73*[fluorescence artefact?]	74*	50	-4
COc1ccccc1Nc1ccc(S(=O)(=O)N2CCCCC2)cc1[N+](=O)[O-]	9	·	·	·	0
CCc1ccc(-c2nc(C(N)=O)c3[nH]c(=O)n(-c4ccccc4OC)c3n2)cc1	-4	12	20	300*[fluorescence artefact?]	2
COCCNC(=O)Cn1c(=O)n(C)c2ccccc21	10	1	-6	100	-5
COC(=O)c1oc2ccc(Br)cc2c1NC(=O)CCCN1C(=O)c2ccccc2C1=O	17	26	52*	131	18
CN1c2ccccc2C(O)=C(C(=S)Nc2ccc(Cl)cc2)S1(=O)=O	52*	·	·	·	-6
SMILES	CD11b adhes inh	ERb coact inh	ERa coact inh	ERa coact pot	Mac1 fbg enh
Nc1ccc(C(O)(C(F)(F)F)C(F)(F)F)cc1	3	-7	2	104	-3
Cc1cc2cc(CNC(=O)Nc3ccccc3)ccc2n1C	·	17	11	222*[fluorescence artefact?]	·
Cc1cc(N)n(-c2ccc3ccccc3c2)n1	·	-7	-6	103	·
COc1cccc(CNC(=O)c2nnn(CC(=O)Nc3ccc(C)c(C)c3)c2N)c1	-6	13	36	287*	-2
CC(C)c1ccc(C2C(C#N)=C(N)N3C(=C2C#N)Sc2ccccc23)cc1 (centres undefined)	-1	9	-6	68	3
NC(=O)c1oc2ccccc2c1NC(=O)c1ccc(F)cc1	-12	·	·	·	1
COc1ccc(NC(=O)Cn2nnc(-c3ccccc3F)n2)cc1	-4	-4	0	99	-2
Cc1ccc2c(c1)c1c3n2CCN(C(=O)CN2CCN(C)CC2)C3CCC1 (centres undefined)	14	5	7	89	-4
Nc1nc2ccc(O)cc2s1	·	7	-2	96	·
CN1c2ccccc2Oc2c(c(=O)n(C)c(=O)n2C)C1c1cccc([N+](=O)[O-])c1 (centres undefined)	·	-9	-6	94	·
Cc1c(CN(C)C(=O)c2sc3cc(Cl)ccc3c2Cl)cnn1C	·	1	7	118	·
Cc1nn(-c2ccccc2)c(Cl)c1C(=O)NCc1cccs1	4	·	·	·	-2
Cc1csc(NC(=O)C(Cc2ccccc2)n2cccc2)n1 (centres undefined)	-6	-9	-8	82	4
Cc1nc2ccccc2nc1N1CCC(C)CC1	-4	25	1	94	4
c1ccc(-c2nccc(-c3ccc(-n4cnc5ccccc54)cc3)n2)cc1	3	63*[fluorescence artefact?]	92*[fluorescence artefact?]	148	-1
COc1ccc(-n2nnnc2SCC(=O)c2ccc3c(c2)OCCO3)cc1	·	-12	-9	307*[fluorescence artefact?]	·
CCn1c(SCC(=O)O)nc2sc3c(c2c1=O)CCC3	2	91*[fluorescence artefact?]	91*[fluorescence artefact?]	6	-2
COCCOC(=O)c1c(C)oc2ccc(NS(=O)(=O)c3ccccc3)cc12	-6	0	0	106	-4
CCN(C(=O)c1cc2cc(OC)ccc2oc1=O)c1cccc(C)c1	-9	5	-3	107	2
COc1ccc(C(=O)CSC2=C(C#N)C3(CCCCC3)C(C#N)=C(N)N2)cc1	15	-7	4	100	-3
Brc1ccc(-c2nc(N/N=C/c3cccnc3)c3ccccc3n2)cc1	101*	20	49	71	-7
O=C(c1cc2c(s1)CCCC2)N1CCN(Cc2ccc3c(c2)OCO3)CC1	16	-5	-8	121	1
O=C(NC1CCCC1)c1cnn2c(C(F)(F)F)cc(-c3ccc4c(c3)OCO4)nc12	-11	-32	60*[fluorescence artefact?]	137	0
CC1CCN(c2nc(-c3ccccc3O)nc3ccccc23)CC1	·	46	39	471*[fluorescence artefact?]	·
Cc1ccc2c(c1)N(CC(=O)NC1CCCc3ccccc31)C(=O)CO2 (centres undefined)	24	17	67*	93	1
Cc1noc(C)c1COC(=O)CCCc1nc2ccccc2s1	20	1	3	128	0
Cc1cc(C)cc(NC(N)=S)c1	-5	·	·	·	2
Cc1ccc(-c2nc(NC(=O)CSc3nnnn3-c3ccccc3)ns2)cc1	2	15	15	219*	-3
